# Where a name gives a salt, the structure may show the parent alone.
# Test system: S. cerevisiae NKY1551 his4x/his4B, sporulating
# Assay: HIS4 meiotic recombination assay sensitivity score (z-score vs DMSO controls); higher = stronger inhibition of sporulation/recombination, active = hit call of the paper
# Settings: stock concentration (mM, diluted 1:100): 7.3;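 active = HIS4 sensitivity z-score above 5 vs DMSO controls; inactive = score 5 or below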
# Experimental: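 NIH Clinical Collection compounds were added 1:100 from stock (about 100 µM final) to S. cerevisiae. Growth: average doubling time (AvgG) over 24 h of BY4741 (wild-type) or AD1-9 (drug-efflux-pump deficient) in rich media. HIS4: the his4x/his4B heteroallelic recombination reporter strain (SK1) was sporulated 5 h with compound at 30°C, then colony density was read on -his plates after 48 h. Sensitivity score = (compound − mean of 8 DMSO controls)/SD of DMSO controls. Hit cutoffs are >2 for growth and >5 for sporulation.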
row,SMILES,HIS4 meiotic recombination assay sensitivity score
1,CN1[C@@H]2CC(OC(=O)[C@H](CO)c3ccccc3)C[C@H]1[C@@H]1O[C@@H]12 (stereo partly drawn),-0.64 (inactive)

# Same assay, conditions: stock concentration (mM, diluted 1:100): 7.7
row,SMILES,HIS4 meiotic recombination assay sensitivity score
1,CCC(COC(=O)c1cc(OC)c(OC)c(OC)c1)(c1ccccc1)N(C)C (stereo not drawn) [Trimebutine maleate],-1.28 (inactive)

# Same assay, conditions: stock concentration (mM, diluted 1:100): 8.7
row,SMILES,HIS4 meiotic recombination assay sensitivity score
1,CC(NC(C)(C)C)C(=O)c1cccc(Cl)c1 (stereo not drawn) [Bupropion hydrochloride],1.07 (inactive)

# Same assay, conditions: stock concentration (mM, diluted 1:100): 8.9
row,SMILES,HIS4 meiotic recombination assay sensitivity score
1,COc1ccc(C(CN(C)C)C2(O)CCCCC2)cc1 (stereo not drawn) [Venlafaxine hydrochloride],1 (inactive)

# Same assay, conditions: stock concentration (mM, diluted 1:100): 9.7
row,SMILES,HIS4 meiotic recombination assay sensitivity score
1,CN1CCC(c2ccc(F)cc2)C(COc2ccc3c(c2)OCO3)C1 (stereo not drawn) [Methyl paroxetine],10.7 (active)

# Same assay, conditions: stock concentration (mM, diluted 1:100): 9.8
row,SMILES,HIS4 meiotic recombination assay sensitivity score
1,CN1CC[C@]2(c3cccc(O)c3)Cc3nc4ccccc4cc3C[C@H]2C1,0.28 (inactive)

# Same assay, conditions: stock concentration (mM, diluted 1:100): 10
row,SMILES,HIS4 meiotic recombination assay sensitivity score
1,C[C@]12CC[C@H]3[C@@H](CCC4=CC(=O)CC[C@@H]43)[C@@H]1CC[C@@H]2O [19-Nortestosterone],1.09 (inactive)
2,Oc1cc2c(cc1O)[C@H]1c3ccccc3CN[C@@H]1CC2,2.29 (inactive)
3,CNCC(O)c1ccc(O)cc1 (stereo not drawn) [Synephrine],-1.28 (inactive)
4,COc1cc2c(cc1OC)[C@@]13CCN4CC5=CCO[C@H]6CC(=O)N2[C@H]1[C@H]6[C@H]5C[C@H]43 [Brucine],0.05 (inactive)
5,NCCc1ccccn1 [2-(2-aminoethyl)pyridine],-0.1 (inactive)
6,CS(=O)(=O)Nc1ccc(Cc2noc(-c3ccc4[nH]cc(CCN)c4c3)n2)cc1,-0.76 (inactive)
7,CC(C)CC(N(C)C)C1(c2ccc(Cl)cc2)CCC1 (stereo not drawn) [Sibutramine hydrochloride],0.96 (inactive)
8,C#CCN(C)[C@H](C)Cc1ccccc1 [Selegiline],0.06 (inactive)
9,CNC(=O)Oc1ccc2c(c1)[C@]1(C)CCN(C)[C@@H]1N2C [Physostigmine],-0.16 (inactive)
10,N=C(NCc1ccc(Cl)cc1)SCCCc1c[nH]cn1 [Clobenpropit],-0.07 (inactive)
11,CCN(CC)CCOC(=O)C(O)(c1ccccc1)c1ccccc1 [Benactyzine hydrochloride],-0.53 (inactive)
12,CNC1CC(c2ccc(Cl)c(Cl)c2)c2ccccc21 (stereo not drawn) [Indatraline],-0.83 (inactive)
13,CC[C@@H]1C=CC=CC[C@H](C)[C@@H](O)[C@@H](C)C(=O)[C@H](C)[C@@H](O)[C@H](C)C(=O)[C@H](C)[C@@H](O)[C@H](C)C=CC(=O)O[C@H]2[C@@H](C)[C@@H](CC1)O[C@@]1(CC[C@@H](C)[C@@H](C[C@H](C)O)O1)[C@@H]2C [Oligomycin c],0.21 (inactive)
14,c1cncc([C@@H]2CCCN2)c1 [Nornicotine],-1.18 (inactive)
15,C[C@]12CC[C@H](O)CC1=CC[C@@H]1[C@@H]2CC[C@]2(C)C(=O)CC[C@@H]12 [Dehydroepiandrosterone],3.07 (inactive)
16,CC(O)(CS(=O)(=O)c1ccc(F)cc1)C(=O)Nc1ccc(C#N)c(C(F)(F)F)c1 (stereo not drawn) [Bicalutamide],-0.62 (inactive)
17,c1ccc2c3c([nH]c2c1)CNCC3 [Tryptoline],-3.38 (inactive)
18,Cc1nnc2n1-c1ccc(Cl)cc1C(c1ccccc1)=NC2 [Alprazolam],1.57 (inactive)
19,CCN(C(C)=O)c1cccc(-c2ccnc3c(C#N)cnn23)c1 [Zaleplon],-0.58 (inactive)
20,O=c1c2ccccc2[se]n1-c1ccccc1 [Ebselen],-0.37 (inactive)

# Same assay, conditions: stock concentration (mM, diluted 1:100): 10.1
row,SMILES,HIS4 meiotic recombination assay sensitivity score
1,CC[C@@H](C(N)=O)N1CCCC1=O [Levetiracetam],-0.77 (inactive)
2,NC(=O)OCCCc1ccccc1 [Phenprobamate],0.5 (inactive)
3,CC(NC(C)(C)C)C(=O)c1cccc(Cl)c1 (stereo not drawn) [Amfebutamone hydrochloride],-0.33 (inactive)
4,C[C@]12C/C(=C/O)C(=O)C[C@@H]1CC[C@@H]1[C@@H]2CC[C@@]2(C)[C@H]1CC[C@]2(C)O [Oxymetholone],8.48 (active)
5,C=C(C)CN1CC[C@]23c4c5ccc(O)c4O[C@H]2c2[nH]c4ccccc4c2C[C@@]3(O)C1C5,3.9 (inactive)

# Same assay, conditions: stock concentration (mM, diluted 1:100): 11.3
row,SMILES,HIS4 meiotic recombination assay sensitivity score
1,CC(C)CC(N(C)C)C1(c2ccc(Cl)cc2)CCC1 (stereo not drawn) [Sibutramine],1.61 (inactive)

# Same assay, conditions: stock concentration (mM, diluted 1:100): 19.9
row,SMILES,HIS4 meiotic recombination assay sensitivity score
1,Cc1ccc(-c2nc3ccc(C)cn3c2CC(=O)N(C)C)cc1 [Zolpidem tartrate],0.04 (inactive)
